Reference: ChEMBL document CHEMBL2218924, “A broad activity screen in support of a chemogenomic map for kinase signalling research and drug discovery” (Biochem J, 2013)

molecular target: Tyrosine-protein kinase ABL1 (Homo sapiens) (UniProt P00519); details: at 1 µM
Sequence (P00519 whole entry): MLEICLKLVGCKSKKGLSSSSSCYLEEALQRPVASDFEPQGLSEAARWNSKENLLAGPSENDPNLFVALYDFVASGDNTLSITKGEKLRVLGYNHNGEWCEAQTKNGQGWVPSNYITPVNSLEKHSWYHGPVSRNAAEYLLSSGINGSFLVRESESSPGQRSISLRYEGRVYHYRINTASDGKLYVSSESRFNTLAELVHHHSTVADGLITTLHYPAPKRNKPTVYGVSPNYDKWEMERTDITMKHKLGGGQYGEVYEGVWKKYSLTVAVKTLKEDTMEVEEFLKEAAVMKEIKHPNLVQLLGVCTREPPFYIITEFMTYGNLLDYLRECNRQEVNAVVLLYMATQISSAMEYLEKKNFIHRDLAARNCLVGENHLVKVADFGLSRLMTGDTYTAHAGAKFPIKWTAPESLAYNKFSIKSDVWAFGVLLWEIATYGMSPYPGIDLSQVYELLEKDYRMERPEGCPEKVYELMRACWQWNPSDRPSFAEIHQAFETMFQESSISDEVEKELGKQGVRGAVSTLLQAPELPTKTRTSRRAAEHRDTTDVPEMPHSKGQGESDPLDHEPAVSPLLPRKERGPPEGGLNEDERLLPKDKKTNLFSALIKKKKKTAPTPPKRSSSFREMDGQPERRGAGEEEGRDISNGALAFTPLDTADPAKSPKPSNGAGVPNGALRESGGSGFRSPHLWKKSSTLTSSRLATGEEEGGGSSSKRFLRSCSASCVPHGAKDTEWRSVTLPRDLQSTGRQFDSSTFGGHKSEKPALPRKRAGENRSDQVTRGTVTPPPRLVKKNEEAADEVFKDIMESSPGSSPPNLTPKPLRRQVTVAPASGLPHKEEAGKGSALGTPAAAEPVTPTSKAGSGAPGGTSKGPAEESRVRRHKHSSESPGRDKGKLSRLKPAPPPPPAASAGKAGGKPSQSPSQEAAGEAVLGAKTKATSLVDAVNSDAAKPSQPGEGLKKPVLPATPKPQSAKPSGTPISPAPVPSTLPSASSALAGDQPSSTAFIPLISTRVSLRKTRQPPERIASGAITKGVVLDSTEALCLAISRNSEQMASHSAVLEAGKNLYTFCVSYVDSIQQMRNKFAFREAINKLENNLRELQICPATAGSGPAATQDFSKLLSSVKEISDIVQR

SMILES	residual activity
CCN(CC)CCCCN1c2ccccc2Oc2ccc(Cl)cc21	124%
O=[N+]([O-])c1ccc(-c2nc(-c3ccc(F)cc3)c(-c3ccncc3)[nH]2)cc1	95%
Cc1ccc(S(=O)(=O)/C=C/C#N)cc1	104%
COc1cc2ncnc(Nc3ccc(NC(=O)c4ccccc4)cc3)c2cc1OC	101%
Cn1nc2c3c(cccc31)C(=O)c1ccccc1-2	101%
Cc1nc2cc3nc(-c4cccs4)cnc3cc2n1C	90%
CC(C)n1cnc2/c(=N/c3cccc(Cl)c3)nc(NCCO)[nH]c21	73%
Cc1cc(Nc2nc(-c3ccccc3)nc3ccccc23)n[nH]1	54%
Cc1cncc2cccc(S(=O)(=O)N3CCCN(C(=O)CN)C[C@H]3C)c12	88%
Cc1cccc(-c2[nH]c(C(C)(C)C)nc2-c2ccc3c(c2)OCO3)n1	96%
N#Cc1cnc2cnc(NCc3cccnc3)cc2c1Nc1ccc(F)c(Cl)c1	98%
COc1ccc(S(=O)(=O)N(CCO)c2ccccc2CN(C)C/C=C/c2ccc(Cl)cc2)cc1	92%
c1ccc2c(-c3ccncc3)c[nH]c2c1	98%
c1ccc(-c2n[nH]cc2-c2ccnc3ccccc23)nc1	69%
O=C(Nc1cccc(Nc2nccc(Nc3cccc(C(F)(F)F)c3)n2)c1)C1CC1	68%
COc1ccc(OC)c2c(=S)c3ccccc3[nH]c12	97%

SMILES	residual activity
COc1cc2ncc(-c3ccccc3)nc2cc1OC	96%
O=C1NC(=O)c2c1c1c3ccccc3[nH]c1c1[nH]c3cc(Br)ccc3c21	98%
O=C(Nc1cccc(Nc2cc(Nc3cccc(C(F)(F)F)c3)ncn2)c1)C1CC1	84%
N#CCCc1ccc2c(c1)-c1[nH]c3ccc([N+](=O)[O-])cc3c1CC(=O)N2	31%
O=C1Nc2ccc(Br)cc2/C1=C\c1cc2c([nH]1)CCCC2	105%
Nc1nc(Nc2ccc(S(N)(=O)=O)cc2)nn1C(=S)Nc1c(F)cccc1F	-5%
Nc1cccc(-c2cc3c(Oc4cccc(O)c4)ncnc3[nH]2)c1	-6%
Cc1cc2ncc(-c3ccccc3)nc2cc1C	92%
CO[C@@H]1[C@H](N(C)C(=O)c2ccccc2)C[C@H]2O[C@]1(C)n1c3ccccc3c3c4c(c5c6ccccc6n2c5c31)C(=O)NC4	89%
COc1ccc(C(=O)Nc2sc3c(c2C(N)=O)CCCC3)cc1OC	87%
CO[C@H]1[C@@H](OC)C[C@H](C)[C@@H](OC)C2=CC(=O)C=C(NC(=O)/C(C)=C/C=C/[C@H](OC)[C@@H](OC(N)=O)/C(C)=C/[C@@H]1C)C2=O	94%
O=C1NC(=O)c2cc(Nc3ccc(F)cc3)c(Nc3ccc(F)cc3)cc21	85%
Oc1n[nH]c2nnc(-c3c(-c4ccccc4)nn4ccccc34)cc12	81%
O=Nc1c(-c2c(O)[nH]c3ccccc23)[nH]c2ccccc12	49%
N#CC(C#N)=C(N)/C(C#N)=C/c1ccc(O)cc1	87%
c1ccc(-c2n[nH]c3c2oc2ccccc23)cc1	96%

molecular target: Tyrosine-protein kinase ABL1 (Homo sapiens) (UniProt P00519); details: at 10 µM

SMILES	residual activity
CCN(CC)CCCCN1c2ccccc2Oc2ccc(Cl)cc21	102%
O=[N+]([O-])c1ccc(-c2nc(-c3ccc(F)cc3)c(-c3ccncc3)[nH]2)cc1	95%
Cc1ccc(S(=O)(=O)/C=C/C#N)cc1	97%
COc1cc2ncnc(Nc3ccc(NC(=O)c4ccccc4)cc3)c2cc1OC	81%
Cn1nc2c3c(cccc31)C(=O)c1ccccc1-2	70%
Cc1nc2cc3nc(-c4cccs4)cnc3cc2n1C	52%
CC(C)n1cnc2/c(=N/c3cccc(Cl)c3)nc(NCCO)[nH]c21	25%
Cc1cccc(-c2[nH]c(C(C)(C)C)nc2-c2ccc3c(c2)OCO3)n1	102%
N#Cc1cnc2cnc(NCc3cccnc3)cc2c1Nc1ccc(F)c(Cl)c1	84%
COc1ccc(S(=O)(=O)N(CCO)c2ccccc2CN(C)C/C=C/c2ccc(Cl)cc2)cc1	118%
c1ccc2c(-c3ccncc3)c[nH]c2c1	100%
c1ccc(-c2n[nH]cc2-c2ccnc3ccccc23)nc1	14%
O=C(Nc1cccc(Nc2nccc(Nc3cccc(C(F)(F)F)c3)n2)c1)C1CC1	76%
O=C1Nc2cc(Br)ccc2/C1=C1/Nc2ccccc2/C1=N\O	6%
COc1ccc(OC)c2c(=S)c3ccccc3[nH]c12	89%
COc1cc2ncc(-c3ccccc3)nc2cc1OC	83%
O=C1NC(=O)c2c1c1c3ccccc3[nH]c1c1[nH]c3cc(Br)ccc3c21	82%
O=C(Nc1cccc(Nc2cc(Nc3cccc(C(F)(F)F)c3)ncn2)c1)C1CC1	104%
N#CCCc1ccc2c(c1)-c1[nH]c3ccc([N+](=O)[O-])cc3c1CC(=O)N2	13%
O=C1Nc2ccc(Br)cc2/C1=C\c1cc2c([nH]1)CCCC2	75%
Nc1nc(Nc2ccc(S(N)(=O)=O)cc2)nn1C(=S)Nc1c(F)cccc1F	-5%
Nc1cccc(-c2cc3c(Oc4cccc(O)c4)ncnc3[nH]2)c1	-5%
Cc1cc2ncc(-c3ccccc3)nc2cc1C	87%
COc1ccc(C(=O)Nc2sc3c(c2C(N)=O)CCCC3)cc1OC	86%
CO[C@H]1[C@@H](OC)C[C@H](C)[C@@H](OC)C2=CC(=O)C=C(NC(=O)/C(C)=C/C=C/[C@H](OC)[C@@H](OC(N)=O)/C(C)=C/[C@@H]1C)C2=O	68%
O=C1NC(=O)c2cc(Nc3ccc(F)cc3)c(Nc3ccc(F)cc3)cc21	87%
O=Nc1c(-c2c(O)[nH]c3ccccc23)[nH]c2ccccc12	16%
N#CC(C#N)=C(N)/C(C#N)=C/c1ccc(O)cc1	78%
c1ccc(-c2n[nH]c3c2oc2ccccc23)cc1	77%
